# Measured values taken from the supplement of paper PMC10849652.
# Targets with a hit are over-represented here; the source holds about 7,900 in all. About 0.6% of all pairs of compound and target were hits. Values without a mark were called inactive.
# How the values were obtained:
# Assay in all cases: log2 fold change, soluble protein after heating vs DMSO (PISA); higher = thermal stabilisation; K562 cells, 10 uM, 30 min; active = over 0.2 and 3.5 SD of the protein, either way, in both replicates (recomputed)
# [1] = compound: CC1=C(C=C(C=C1)NC(=O)C2=CC(=CC=C2)C(C)(C)C#N)NC3=CC4=C(C=C3)N=CN(C4=O)C
# Summary of the method: (§1)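 K562 cells at 2×10^6 cells/mL were treated for 30 min with 10 μM compound, and aliquots were heated for 3 min over 48°C-58°C before pooling. Extraction used PBS with 0.5% NP-40 at 4°C, and soluble protein was the supernatant after 21,000xg for 90 min, measured by TMTpro 16plex LC-MS/MS with channel sums equalised. Thermal stability values, relative to control samples and from duplicates, are log2 fold changes.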
# [2] = compound: CC1=C(C=C(C=C1)NC(=O)C2=CC(=CC=C2)N(C)C)NC(=O)C3=CC=C(C=C3)O
# Summary of the method: as §1
# [3] = compound: CC1=CC=C(C=C1)SC2=C3C=C(SC3=CN=C2)C(=O)N
# Summary of the method: as §1
# [4] = compound: CC1=NC(=CC=C1)C2=C(N=C(N2)C(C)(C)C)C3=CC4=NC=CN=C4C=C3
# Summary of the method: as §1
# Nexturastat A = compound: CCCCN(Cc1ccc(C(=O)NO)cc1)C(=O)Nc1ccccc1 [Nexturastat A]
# Summary of the method: as §1
# vemurafenib = compound: CCCS(=O)(=O)Nc1ccc(F)c(C(=O)c2c[nH]c3ncc(-c4ccc(Cl)cc4)cc23)c1F [vemurafenib]
# Summary of the method: as §1
# [5] = compound: CCCS(=O)(=O)Nc1ccc(F)c(C(=O)c2c[nH]c3ncc(Cl)cc23)c1F
# Summary of the method: as §1
# [6] = compound: CCCc1cc(C)[nH]c(=O)c1CNC(=O)c1cc(-c2ccnc(N3CCN(C)CC3)c2)cc2c1cnn2C(C)C
# Summary of the method: as §1
# givinostat = compound: CCN(CC)Cc1ccc2cc(COC(=O)Nc3ccc(C(=O)NO)cc3)ccc2c1 [givinostat]
# Summary of the method: as §1
# barasertib = compound: CCN(CCCOc1ccc2c(Nc3cc(CC(=O)Nc4cccc(F)c4)[nH]n3)ncnc2c1)CCOP(=O)(O)O [barasertib]
# Summary of the method: as §1
# Sequence of UniProt P63218 (P63218 whole entry, looked up): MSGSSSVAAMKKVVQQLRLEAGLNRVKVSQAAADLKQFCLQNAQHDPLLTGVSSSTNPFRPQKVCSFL
# Sequence of UniProt Q9H4A6 (Q9H4A6 whole entry, looked up): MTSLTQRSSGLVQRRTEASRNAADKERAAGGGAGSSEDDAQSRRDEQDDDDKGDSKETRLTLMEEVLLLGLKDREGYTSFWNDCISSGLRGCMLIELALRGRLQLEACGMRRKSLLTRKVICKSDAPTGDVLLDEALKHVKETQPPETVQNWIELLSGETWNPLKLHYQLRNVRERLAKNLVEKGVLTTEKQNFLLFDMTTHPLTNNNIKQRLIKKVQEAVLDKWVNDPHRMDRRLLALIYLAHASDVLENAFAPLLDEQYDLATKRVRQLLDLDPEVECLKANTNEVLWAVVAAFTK
# Sequence of UniProt Q9UKN8 (Q9UKN8 whole entry, looked up): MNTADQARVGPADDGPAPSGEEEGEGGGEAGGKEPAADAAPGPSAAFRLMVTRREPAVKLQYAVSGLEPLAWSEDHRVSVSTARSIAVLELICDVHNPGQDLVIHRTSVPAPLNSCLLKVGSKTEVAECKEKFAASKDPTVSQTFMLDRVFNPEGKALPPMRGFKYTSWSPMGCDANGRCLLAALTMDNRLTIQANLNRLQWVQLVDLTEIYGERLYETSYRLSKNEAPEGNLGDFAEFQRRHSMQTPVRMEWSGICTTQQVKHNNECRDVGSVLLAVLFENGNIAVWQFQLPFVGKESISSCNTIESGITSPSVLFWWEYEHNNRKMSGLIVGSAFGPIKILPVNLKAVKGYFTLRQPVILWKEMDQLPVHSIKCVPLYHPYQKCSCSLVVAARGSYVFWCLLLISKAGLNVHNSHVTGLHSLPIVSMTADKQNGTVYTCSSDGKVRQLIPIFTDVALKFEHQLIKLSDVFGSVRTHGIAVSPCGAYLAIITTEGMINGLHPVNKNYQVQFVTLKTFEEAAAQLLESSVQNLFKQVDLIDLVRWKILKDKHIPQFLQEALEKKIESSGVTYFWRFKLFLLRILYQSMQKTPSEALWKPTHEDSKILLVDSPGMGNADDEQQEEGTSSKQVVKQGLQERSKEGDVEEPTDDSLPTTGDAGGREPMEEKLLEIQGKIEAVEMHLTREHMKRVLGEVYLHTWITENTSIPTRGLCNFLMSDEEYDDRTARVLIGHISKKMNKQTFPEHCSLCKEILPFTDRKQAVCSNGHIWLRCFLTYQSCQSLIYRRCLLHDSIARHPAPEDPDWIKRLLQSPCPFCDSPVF
# Sequence of UniProt O00291 (O00291 whole entry, looked up): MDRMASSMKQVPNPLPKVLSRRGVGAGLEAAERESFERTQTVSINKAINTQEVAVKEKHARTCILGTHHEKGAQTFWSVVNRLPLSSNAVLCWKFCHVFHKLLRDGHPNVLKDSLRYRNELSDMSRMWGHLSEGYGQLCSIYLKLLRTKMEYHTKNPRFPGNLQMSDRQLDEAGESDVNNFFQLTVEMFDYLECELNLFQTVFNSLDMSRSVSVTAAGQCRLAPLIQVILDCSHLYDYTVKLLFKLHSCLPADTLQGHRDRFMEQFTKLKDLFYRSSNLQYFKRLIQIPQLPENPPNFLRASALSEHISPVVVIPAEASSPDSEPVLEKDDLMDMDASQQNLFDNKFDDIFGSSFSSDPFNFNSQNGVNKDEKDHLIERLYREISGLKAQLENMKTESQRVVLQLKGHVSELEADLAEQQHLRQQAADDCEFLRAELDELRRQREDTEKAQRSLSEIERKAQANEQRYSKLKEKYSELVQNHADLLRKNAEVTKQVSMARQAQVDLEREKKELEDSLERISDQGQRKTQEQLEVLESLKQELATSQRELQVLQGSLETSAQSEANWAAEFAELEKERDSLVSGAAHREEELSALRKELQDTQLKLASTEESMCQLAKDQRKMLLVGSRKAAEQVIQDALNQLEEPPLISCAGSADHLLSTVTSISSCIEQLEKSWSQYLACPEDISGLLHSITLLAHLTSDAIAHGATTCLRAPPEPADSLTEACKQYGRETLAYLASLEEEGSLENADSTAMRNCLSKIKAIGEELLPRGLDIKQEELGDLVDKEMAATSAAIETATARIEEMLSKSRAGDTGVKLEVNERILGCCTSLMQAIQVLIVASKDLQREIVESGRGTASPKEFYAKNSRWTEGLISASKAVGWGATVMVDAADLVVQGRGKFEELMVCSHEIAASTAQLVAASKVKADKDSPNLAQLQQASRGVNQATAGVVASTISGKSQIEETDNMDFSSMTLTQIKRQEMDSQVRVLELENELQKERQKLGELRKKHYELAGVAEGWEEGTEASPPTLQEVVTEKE
# Sequence of UniProt P50213 (P50213 whole entry, looked up): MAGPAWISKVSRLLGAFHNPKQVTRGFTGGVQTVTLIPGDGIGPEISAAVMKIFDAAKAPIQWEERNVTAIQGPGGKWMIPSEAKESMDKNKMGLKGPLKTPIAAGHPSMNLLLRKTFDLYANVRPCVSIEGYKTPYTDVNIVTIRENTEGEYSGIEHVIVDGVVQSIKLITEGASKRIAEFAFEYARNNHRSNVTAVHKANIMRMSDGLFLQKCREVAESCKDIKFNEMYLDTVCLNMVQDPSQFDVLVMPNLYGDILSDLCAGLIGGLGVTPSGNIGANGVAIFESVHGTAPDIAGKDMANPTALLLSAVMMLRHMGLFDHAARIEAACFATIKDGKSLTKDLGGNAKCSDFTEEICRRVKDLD
# Sequence of UniProt Q03014 (Q03014 whole entry, looked up): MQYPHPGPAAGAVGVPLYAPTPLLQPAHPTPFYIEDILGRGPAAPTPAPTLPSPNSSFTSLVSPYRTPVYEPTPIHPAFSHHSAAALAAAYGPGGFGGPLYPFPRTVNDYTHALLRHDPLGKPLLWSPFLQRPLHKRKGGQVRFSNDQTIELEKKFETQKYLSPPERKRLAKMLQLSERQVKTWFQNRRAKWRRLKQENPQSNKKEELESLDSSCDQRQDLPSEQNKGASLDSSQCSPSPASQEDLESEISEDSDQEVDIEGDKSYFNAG
# Sequence of UniProt P00367 (P00367 whole entry, looked up): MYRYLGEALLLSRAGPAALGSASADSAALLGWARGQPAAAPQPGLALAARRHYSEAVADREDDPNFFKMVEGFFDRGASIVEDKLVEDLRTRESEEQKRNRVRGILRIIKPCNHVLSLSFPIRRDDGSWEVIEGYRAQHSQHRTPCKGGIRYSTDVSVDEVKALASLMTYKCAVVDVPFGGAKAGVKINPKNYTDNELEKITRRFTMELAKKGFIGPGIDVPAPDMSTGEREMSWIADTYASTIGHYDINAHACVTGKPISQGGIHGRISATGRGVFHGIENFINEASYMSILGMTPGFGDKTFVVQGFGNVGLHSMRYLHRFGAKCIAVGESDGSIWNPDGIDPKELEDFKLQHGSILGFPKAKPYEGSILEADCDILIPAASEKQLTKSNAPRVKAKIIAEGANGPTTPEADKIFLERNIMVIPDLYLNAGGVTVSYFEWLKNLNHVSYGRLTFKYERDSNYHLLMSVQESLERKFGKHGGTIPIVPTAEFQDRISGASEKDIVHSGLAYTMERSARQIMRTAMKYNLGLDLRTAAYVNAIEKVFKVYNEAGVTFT
# Sequence of UniProt P11142 (P11142 whole entry, looked up): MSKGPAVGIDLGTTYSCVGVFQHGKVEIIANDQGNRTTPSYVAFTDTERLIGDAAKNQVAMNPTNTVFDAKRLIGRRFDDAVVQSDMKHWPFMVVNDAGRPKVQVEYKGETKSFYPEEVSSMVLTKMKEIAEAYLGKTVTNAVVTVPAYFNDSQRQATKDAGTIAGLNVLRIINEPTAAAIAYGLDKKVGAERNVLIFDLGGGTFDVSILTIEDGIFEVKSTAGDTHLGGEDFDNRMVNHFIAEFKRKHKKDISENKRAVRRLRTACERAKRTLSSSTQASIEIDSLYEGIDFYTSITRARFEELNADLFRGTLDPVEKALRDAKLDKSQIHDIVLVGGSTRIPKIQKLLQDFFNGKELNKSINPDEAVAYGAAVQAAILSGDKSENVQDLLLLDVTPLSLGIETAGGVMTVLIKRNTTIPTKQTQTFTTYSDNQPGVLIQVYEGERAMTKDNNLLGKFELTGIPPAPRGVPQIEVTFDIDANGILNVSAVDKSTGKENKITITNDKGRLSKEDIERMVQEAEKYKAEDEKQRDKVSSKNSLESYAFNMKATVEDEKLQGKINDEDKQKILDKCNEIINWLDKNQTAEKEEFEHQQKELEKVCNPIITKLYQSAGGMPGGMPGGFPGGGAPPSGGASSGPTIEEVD
# Sequence of UniProt Q9Y680 (Q9Y680 whole entry, looked up): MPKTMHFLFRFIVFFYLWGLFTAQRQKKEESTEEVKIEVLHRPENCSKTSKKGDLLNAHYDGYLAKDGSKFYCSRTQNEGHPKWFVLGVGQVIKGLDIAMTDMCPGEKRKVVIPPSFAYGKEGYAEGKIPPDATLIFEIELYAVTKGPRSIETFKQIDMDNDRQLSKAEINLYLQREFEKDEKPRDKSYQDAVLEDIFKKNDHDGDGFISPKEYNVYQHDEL
# Sequence of UniProt Q12894 (Q12894 whole entry, looked up): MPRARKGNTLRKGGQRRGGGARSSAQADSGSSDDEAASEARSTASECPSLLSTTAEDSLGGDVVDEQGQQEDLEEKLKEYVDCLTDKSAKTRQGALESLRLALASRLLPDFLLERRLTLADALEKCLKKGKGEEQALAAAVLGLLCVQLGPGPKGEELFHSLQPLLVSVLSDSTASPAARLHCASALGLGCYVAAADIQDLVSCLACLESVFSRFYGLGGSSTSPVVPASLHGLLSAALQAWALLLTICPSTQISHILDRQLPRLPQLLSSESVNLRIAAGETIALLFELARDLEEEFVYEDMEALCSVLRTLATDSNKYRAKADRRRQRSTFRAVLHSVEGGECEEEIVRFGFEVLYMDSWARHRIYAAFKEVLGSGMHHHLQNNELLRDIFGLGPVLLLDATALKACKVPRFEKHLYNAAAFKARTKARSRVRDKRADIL
# Sequence of UniProt P0CL80 (P0CL80 whole entry, looked up): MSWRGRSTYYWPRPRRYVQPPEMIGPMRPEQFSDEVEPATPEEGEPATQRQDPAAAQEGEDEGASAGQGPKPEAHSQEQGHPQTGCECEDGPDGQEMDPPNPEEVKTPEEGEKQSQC
Target,log2 fold change [1],log2 fold change [2],log2 fold change [3],log2 fold change [4],log2 fold change (Nexturastat A),log2 fold change (vemurafenib),log2 fold change [5],log2 fold change [6],log2 fold change (givinostat),log2 fold change (barasertib)
GALNT1 (UniProt Q10472),-0.004,0,0.03,0.067,0.001,0.02,-0.021,-0.055,0.003,0.007
GTF2H3 (UniProt Q13889),-0.094,-0.008,-0.024,0,0.016,-0.081,-0.021,-0.112,0.068,-0.042
IFRD1 (UniProt O00458),0.123,0.033,0.098,-0.04,-0.103,0.001,0.058,-0.111,-0.154,-0.079
FBXO7 (UniProt Q9Y3I1),-0.048,-0.028,0.004,-0.014,0.047,0.017,-0.022,-0.026,0.03,0.02
GLYR1 (UniProt Q49A26),0.039,0.032,-0.125,-0.06,0.375 (active),0.054,0.009,0.085,0.091,0.136
GTF2A2 (UniProt P52657),0.009,-0.029,0.052,0.03,-0.091,-0.083,-0.017,-0.053,-0.044,0.007
FARS2 (UniProt O95363),0.012,-0.015,-0.032,0.078,0.044,0.032,0.01,-0.087,-0.019,0.035
HSPA8 (UniProt P11142),0.021,0.005,-0.025,0.011,-0.011,-0.008,-0.02,0.04,-0.02,-0.005
FHOD1 (UniProt Q9Y613),-0.288,0.073,-0.063,-0.09,0.365,-0.002,-0.134,0.132,0.024,0.044
GTF3C4 (UniProt Q9UKN8),-0.025,-0.027,0.038,0.008,-0.052,0.032,0.045,0.033,-0.007,0.003
FLNA (UniProt P21333),-0.03,-0.049,0.015,0.006,0.092,0.021,0.075,0.044,0.092,0.019
HEATR5B (UniProt Q9P2D3),0.013,0.005,0.03,0.022,0.219 (active),0.019,-0.014,-0.024,0.07,0
FNTB (UniProt P49356),0.032,-0.058,0,0,-0.041,0.011,-0.052,0.029,-0.083,-0.034
HIP1 (UniProt O00291),-0.086,-0.004,-0.028,0.002,0.286 (active),-0.003,0.056,0.233,0.043,0.01
HNRNPUL1 (UniProt Q9BUJ2),-0.063,-0.058,-0.013,0.03,0.024,0.032,-0.033,0.024,0.046,0.04
GOLPH3 (UniProt Q9H4A6),0.074,-0.031,-0.017,0.022,-0.017,0.015,0.058,-0.011,-0.007,0.023
GOLGB1 isoform 2 (UniProt Q14789),0.033,-0.057,-0.09,-0.033,0.177,-0.085,-0.07,-0.047,0,-0.07
GMEB2 (UniProt Q9UKD1),0.038,-0.033,0.041,-0.066,0.09,0.012,0.041,-0.088,0.087,0.029
FUCA1 (UniProt P04066),0.03,0.009,0.021,0.092,-0.054,-0.007,0.066,-0.016,0,0.012
GUK1 isoform 2 (UniProt Q16774),0.173,-0.062,-0.018,0.093,-0.065,0.118,-0.002,0.026,0.072,-0.018
GDI1 (UniProt P31150),0.007,0.012,-0.003,0.009,-0.051,0.015,-0.008,-0.027,-0.032,0.012
IFRD2 isoform 2 (UniProt Q12894),0.093,0.035,-0.129,-0.13,0.055,-0.043,0.062,-0.225,-0.2,-0.142
GLUD1 (UniProt P00367),0.179,-0.007,-0.054,-0.011,-0.063,-0.012,-0.02,0.136,-0.062,-0.007
GALNT4 (UniProt Q8N4A0),0.008,0.017,-0.029,0.013,-0.049,-0.037,-0.001,-0.01,0.005,0.011
GNG5 (UniProt P63218),0.147,-0.17,-0.02,0.074,0.068,0.038,0.004,0.022,-0.063,-0.064
GAGE12F (UniProt P0CL80),-0.005,-0.035,0.006,0.061,0.036,0.019,-0.018,-0.031,-0.076,0.01
HHEX (UniProt Q03014),-0.03,0.045,-0.009,-0.055,0.05,-0.081,0,0.026,-0.026,-0.003
FKBP7 (UniProt Q9Y680),-0.052,0.001,-0.034,-0.074,0.002,-0.031,-0.097,-0.025,0.002,0.044
IDH3A (UniProt P50213),-0.029,-0.003,0.031,0.015,-0.084,0.009,-0.009,-0.014,-0.06,-0.006
FMC1 (UniProt Q96HJ9),-0.036,-0.029,0.027,0.004,-0.038,-0.065,0.014,-0.074,-0.051,0.022
